Potency and outcome data for 8 molecules are collected here from PubChem BioAssay (Tox21).

Values without a mark were called inactive. Results filed as inconclusive are left out. Active and inactive are the calls of the source. Unless noted, calls follow the shape of the dose curve; as a rule, active = well fitted curve in the direction sought with a large enough effect in the repeat runs; inconclusive = weak or mixed curves; inactive = no such curve, though single readings can be large; an effect the other way counts as inactive or inconclusive.

A short description of test [1]: qHTS RealTime-Glo MT Cell Viability Assay in HEK293 cells - 8 hour (AID 1224887). Also: nearly all actives have a fitted effect of over 50% in size. Also: potency is read from the fitted curve at half-maximal effect. The gist of the method:
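HEK293 + NanoLuc + prosubstrate, 600 cells/well; 5 h, 37 C/5% CO2; compound 23 nL in DMSO by pintool; 37 C; luminescence read at 0, 8, 16, 24, 32 and 40 h time points.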

Test [2] in a line: A CellTox Green Cytotoxicity Assay to monitor cytotoxicity in HEK293 cells - 16 hour (AID 1224888). Also: nearly all actives have a fitted effect of over 35% in size. Also: potency is read from the fitted curve at half-maximal effect. The gist of the method: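 Tox21 screen in HEK293: membrane-impermeant cyanine dye fluoresces on binding dead-cell DNA; compound pinned 5 h post-seeding, plates held at 37 C, signal read repeatedly through 40 h.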
The nature of test [3]: qHTS RealTime-Glo MT Cell Viability Assay in HepG2 cells - 0 hour (AID 1224889). Also: nearly all actives have a fitted effect of over 50% in size. The essentials:
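Compound treatment began 5 h after plating HepG2 cells (600/well) with NanoLuc luciferase and prosubstrate. Plates stayed at 37 C for 40 h; luminescence was captured at six time points, 0 h through 40 h.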
(qHTS replaces the single test concentration by a dilution series.)

A short description of test [4]: A CellTox Green Cytotoxicity Assay to monitor cytotoxicity in HepG2 cells - 8 hour (AID 1224890). Also: nearly all actives have a fitted effect of over 45% in size. The essentials: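 Measurements at 0, 8, 16, 24, 32 and 40 h of treatment captured CellTox Green fluorescence in HepG2 cells that had been co-plated with reagent and preincubated 5 h at 37 C/5% CO2.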
Test [5] can be described thus: qHTS assay to identify small molecule antagonists of the estrogen receptor alpha (ER-alpha) signaling pathway using the BG1 cell line in the presence of 0.1 nM 17-beta-estradiol - cell viability counter screen (AID 1259241). Also: nearly all actives have a fitted effect of over 40% in size. The essentials:
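Cells were plated and left 24 hr, compounds in DMSO were pinned in, 17beta-estradiol was added to 0.1 nM final, and after 22 hr CellTiter-Fluor reagent was added for 30 min before fluorescence was read.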

Test [6] concerns the target Androgen receptor (Homo sapiens) (UniProt P10275). The test is described as follows: qHTS assay to identify small molecule antagonists of the androgen receptor (AR) signaling pathway using the MDA cell line in the presence of 0.5 nM R1881 (AID 1259243). Also: nearly all actives have a fitted effect of over 50% in size. Also: potency is read from the fitted curve at half-maximal effect. The essentials:
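With R1881 held at 0.5 nM (final), compound effects on MMTV-luciferase expression in MDA-kb2 cells were scored by luminescence after a 16 hr, 37C incubation.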

The nature of test [7]: qHTS assay to identify small molecule HDAC inhibitors (AID 1259364).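 Also: wild-type HCT-116 cells with endogenous class I/II HDAC activity; top concentration of the series differs between compounds; nearly all actives have a fitted effect of over 45% in size.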 The essentials:
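Screening used wild-type human colon HCT-116 cells incubated overnight, dosed with compounds for 2 hours, and assayed with a homogeneous luminogenic HDAC I/II reagent for 30 minutes at room temperature.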

Test [8] in a line: qHTS assay to identify small molecule HDAC inhibitors - cell viability counter screen (AID 1259365). Also: series mostly up to about 92 µM; nearly all actives have a fitted effect of over 50% in size. The essentials: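 Counter screen in wild-type HCT-116 cells: compounds dissolved in DMSO are pin-transferred onto overnight-plated cells and left 2hr at 37C. ATP-based CellTiter-Glo luminescence then measures viable cells.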
A short description of test [9]: qHTS assay to identify small molecule antagonists of the sonic hedgehog signaling (Shh) pathway - cell viability counter screen (AID 1259367). Also: nearly all actives have a fitted effect of over 55% in size. The essentials: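 Tox21 library chemicals were tested on a Gli1-Luc NIH/3T3 clone (2,000 cells/well) stimulated by conditioned medium; viability was quantified as fluorescence from CellTiter-Fluor reagent added at 23 hr.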

The nature of test [10]: qHTS assay to identify small molecule agonists of the sonic hedgehog signaling (Shh) pathway (AID 1259368; calls by dose curve;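 also: NIH/3T3-derived 3T3Gli1-Luc cells carrying a stable Gli1-driven firefly luciferase reporter; series mostly up to about 92 µM; nearly all actives have a fitted effect of over 15% in size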). The essentials: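 Hedgehog pathway agonism scored by increased firefly luciferase luminescence in 3T3Gli1-Luc cells treated 24 hr at 37 C; detection used a 30 min room-temperature reagent incubation.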
A short description of test [11]: qHTS assay to identify small molecule antagonists of the sonic hedgehog signaling (Shh) pathway (AID 1259369; calls by dose curve; also: nearly all actives have a fitted effect of over 45% in size; also: potency is read from the fitted curve at half-maximal effect). The gist of the method: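 NIH/3T3 stable Gli1-Luc clone, 2,000 cells/well, 4hr settle; cpd + conditioned medium 24hr; Luc reagent 30min RT; luminescence.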
The target in test [12] is Estrogen receptor beta (Homo sapiens) (UniProt Q92731). The test is described as follows: qHTS assay to identify small molecule agonists of the estrogen receptor beta (ER-beta) signaling pathway (AID 1259377; active = well fitted activation curve with a large enough effect in the signal ratio in the repeat runs, not every such curve was filed as active; the % refers to the signal ratio). The essentials:
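Agonist mode cell assay in GripTite HEK293T cells expressing an ER-beta fusion that drives beta-lactamase from an Upstream Activator Sequence; 16 hr compound exposure at 37C, then 2 h LiveBLAzer B/G FRET substrate at room temperature, fluorescence read-out.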

Test [13] has the same target. The test is described as follows: qHTS assay to identify small molecule antagonists of the estrogen receptor beta (ER-beta) signaling pathway (AID 1259378; active = well fitted inhibition curve with a large enough effect in the signal ratio in the repeat runs, not every such curve was filed as active; the % refers to the signal ratio; also: potency is read from the fitted curve at half-maximal effect). The essentials: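 ER-beta-UAS-bla HEK293T cells in 2% charcoal-stripped FBS medium treated with compound plus 1nM final 17-beta-estradiol for 16 hr at 37C. Beta-lactamase reporter read by FRET substrate fluorescence after 2 hours at room temperature.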

Test [14] can be described thus: qHTS assay to identify small molecule agonists of the estrogen receptor beta (ER-beta) signaling pathway - cell viability counter screen (AID 1259380). Also: nearly all actives have a fitted effect of over 30% in size. Also: potency is read from the fitted curve at half-maximal effect. The essentials: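 Measured: luminescence from CellTiter-Glo after 30 min at room temperature, added to wells already read for the LiveBLAzer FRET reporter (2 hr substrate); ER-beta-UAS-bla HEK293T cells had 16 hr compound treatment at 37C, 5% CO2.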

The target in test [15] is Androgen receptor (Homo sapiens) (UniProt P10275). Description: qHTS assay to identify small molecule agonists of the androgen receptor (AR) signaling pathway in the presence of an antagonist (AID 1259381; calls by dose curve; also: nearly all actives have a fitted effect of over 15% in size; also: potency is read from the fitted curve at half-maximal effect). The gist of the method:
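Luminescent ONE-Glo read, 30min at room temperature, follows 16hr compound exposure (15 concentrations) of MDA-kb2 cells at 37C, 0% CO2, with nilutamide added at 3.0uM final.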

The nature of test [16]: qHTS assay to identify small molecule antagonists of the androgen receptor (AR) signaling pathway using the MDA cell line in the presence of 0.5 nM R1881 - cell viability counter screen (AID 1259242). Also: nearly all actives have a fitted effect of over 45% in size. The essentials: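 Concentration-response screen of compounds for toxicity in MDA-kb2 reporter cells: 16 hr at 37C with 0.5 nM R1881, endpoint live-cell protease fluorescence measured in the reporter wells.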

Test [17] is described as follows: qHTS assay to identify small molecule agonists of the sonic hedgehog signaling (Shh) pathway - cell viability counter screen (AID 1259366). Also: nearly all actives have a fitted effect of over 50% in size. The gist of the method:
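Cells are plated at 2,000 per well and left 4hr at 37C, 5% CO2 before compound addition. After 23hr of treatment, CellTiter-Fluor reagent is added for 1hr at 37C and fluorescence is measured.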

In test [18] the target is Estrogen receptor (Homo sapiens) (UniProt P03372). Description: qHTS assay to identify small molecule antagonists of the estrogen receptor alpha (ER-alpha) signaling pathway using the BG1 cell line in the presence of 0.1 nM 17-beta-estradiol (AID 1259244). Also: nearly all actives have a fitted effect of over 50% in size. The essentials: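 Compounds were tested against 0.1 nM (final) 17beta-estradiol in VM7Luc4E2 cells, which express full-length ER-alpha and an ERE-luciferase reporter; luminescence was recorded following 22 h exposure.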
Chain of Estrogen receptor (Homo sapiens) (P03372 whole entry, looked up): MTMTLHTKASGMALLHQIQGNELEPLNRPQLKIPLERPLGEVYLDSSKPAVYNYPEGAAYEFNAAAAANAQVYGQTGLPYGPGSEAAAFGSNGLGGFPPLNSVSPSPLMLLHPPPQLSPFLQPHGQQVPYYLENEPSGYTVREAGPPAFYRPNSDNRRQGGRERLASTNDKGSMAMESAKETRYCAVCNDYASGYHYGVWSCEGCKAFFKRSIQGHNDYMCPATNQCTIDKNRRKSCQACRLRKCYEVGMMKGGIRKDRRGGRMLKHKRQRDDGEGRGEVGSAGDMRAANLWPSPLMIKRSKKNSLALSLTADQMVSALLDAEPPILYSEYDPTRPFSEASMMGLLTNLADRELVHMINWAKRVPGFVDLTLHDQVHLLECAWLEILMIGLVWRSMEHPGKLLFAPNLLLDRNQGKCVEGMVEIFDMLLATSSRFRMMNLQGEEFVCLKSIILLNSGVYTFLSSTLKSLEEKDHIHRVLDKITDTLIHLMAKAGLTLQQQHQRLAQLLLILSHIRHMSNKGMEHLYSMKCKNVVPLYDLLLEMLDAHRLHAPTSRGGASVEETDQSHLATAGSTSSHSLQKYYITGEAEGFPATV

Test [19] can be described thus: qHTS assay to identify small molecule agonists of the androgen receptor (AR) signaling pathway in the presence of an antagonist - cell viability counter screen (AID 1259379).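 Also: MDA-kb2 human breast cancer cells carrying an MMTV luciferase reporter; series mostly up to about 92 µM; nearly all actives have a fitted effect of over 25% in size.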 The gist of the method: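 MDA-kb2 viability measured by CellTiter-Fluor fluorescence in the same wells as the luciferase signal; nilutamide 3.0uM final; 15-point compound titration; 16 hr at 37C.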

Chain of Androgen receptor (Homo sapiens) (P10275 whole entry, looked up): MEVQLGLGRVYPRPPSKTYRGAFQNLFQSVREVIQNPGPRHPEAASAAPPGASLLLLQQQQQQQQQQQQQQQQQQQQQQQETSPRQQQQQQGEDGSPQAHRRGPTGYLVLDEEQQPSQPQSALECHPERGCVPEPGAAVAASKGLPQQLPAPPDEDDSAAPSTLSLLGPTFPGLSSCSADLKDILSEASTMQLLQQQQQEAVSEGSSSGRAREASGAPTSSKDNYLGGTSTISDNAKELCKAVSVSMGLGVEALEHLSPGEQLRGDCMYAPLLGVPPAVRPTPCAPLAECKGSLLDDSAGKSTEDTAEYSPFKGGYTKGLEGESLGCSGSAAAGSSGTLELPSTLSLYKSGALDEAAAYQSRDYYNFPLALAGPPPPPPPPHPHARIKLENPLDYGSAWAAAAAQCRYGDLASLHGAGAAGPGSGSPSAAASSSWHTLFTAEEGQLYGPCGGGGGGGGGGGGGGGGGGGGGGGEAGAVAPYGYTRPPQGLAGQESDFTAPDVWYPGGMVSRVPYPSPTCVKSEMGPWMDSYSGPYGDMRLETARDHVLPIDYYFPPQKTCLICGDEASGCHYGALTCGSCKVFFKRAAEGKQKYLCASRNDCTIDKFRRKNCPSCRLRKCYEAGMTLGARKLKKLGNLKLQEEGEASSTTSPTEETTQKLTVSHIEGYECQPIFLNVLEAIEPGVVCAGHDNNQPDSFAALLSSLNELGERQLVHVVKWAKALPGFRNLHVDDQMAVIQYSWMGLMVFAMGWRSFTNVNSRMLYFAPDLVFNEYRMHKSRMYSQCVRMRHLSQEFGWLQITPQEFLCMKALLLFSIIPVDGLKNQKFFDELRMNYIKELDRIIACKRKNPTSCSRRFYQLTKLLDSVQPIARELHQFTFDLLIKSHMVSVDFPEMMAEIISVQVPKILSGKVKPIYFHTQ
Chain of Estrogen receptor beta (Homo sapiens) (Q92731 whole entry, looked up, the tested form may be a part): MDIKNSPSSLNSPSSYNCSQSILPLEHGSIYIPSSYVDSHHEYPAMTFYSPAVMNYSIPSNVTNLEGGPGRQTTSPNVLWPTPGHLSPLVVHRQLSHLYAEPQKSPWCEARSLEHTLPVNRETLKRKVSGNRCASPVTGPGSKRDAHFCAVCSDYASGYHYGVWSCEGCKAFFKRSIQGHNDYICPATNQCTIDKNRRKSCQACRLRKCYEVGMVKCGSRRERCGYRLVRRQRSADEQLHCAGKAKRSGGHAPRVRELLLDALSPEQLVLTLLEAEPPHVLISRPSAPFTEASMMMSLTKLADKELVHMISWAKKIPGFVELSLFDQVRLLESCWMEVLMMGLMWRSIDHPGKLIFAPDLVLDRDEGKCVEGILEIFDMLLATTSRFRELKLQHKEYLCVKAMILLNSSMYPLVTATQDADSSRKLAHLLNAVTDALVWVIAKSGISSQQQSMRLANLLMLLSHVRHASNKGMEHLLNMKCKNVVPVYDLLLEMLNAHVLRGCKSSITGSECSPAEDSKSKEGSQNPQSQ

With `O=C(CCCCCCCCc1cccnc1)N1CCC(C=C(c2ccccc2)c2ccccc2)CC1`, the Potency in test [1] is 21.9 µM (active); in test [6], 27.3 µM (active); in test [11], 17.2 µM (active); in test [13] it was 15.4 µM (active); in test [14], 21.7 µM (active). Further, the Potency entry in [2], in test [3], in [4], in test [5], in test [7] and in test [8] was “inactive” each time. Also, the Potency entry in [9], in test [10] and in test [15] was “inactive” in each case. Besides, the result in test [12] was inactive.
Consider `O=C1CCCCCCCCCCCCCC1`, for which the Potency result in test [1], in [3], in [4], in [5], in test [16] and in test [7] was “inactive” each time. Further, the Potency result in test [8], in [17], in test [9], in test [10], in test [11] and in test [13] was “inactive” throughout. In addition, the Potency in [2] is 43.6 µM (active). In test [12], the molecule was called inactive.
As to `NC(=O)c1ccccc1Cl`, the Potency result in test [1], in [2], in test [3], in test [4], in [5] and in test [16] was “inactive” each time. Further, the Potency entry in test [18], in test [7], in [17], in test [9], in [10] and in test [11] was “inactive” throughout. Moreover, the Potency entry in test [13] and in [14] was “inactive” each time. Further, the molecule was called inactive in test [12].
On to `Nc1ccc(Oc2cccc(Oc3ccc(N)cc3)c2)cc1`, for which the Potency result in test [1], in test [2], in [3], in test [4], in test [5] and in test [16] was “inactive” throughout. Further, the Potency entry in test [7], in test [8], in test [17], in test [10] and in test [19] was “inactive” in each case. Further, the Potency in test [11] is 8.63 µM (active). For the same molecule, the molecule was classed as inactive in [12].
Consider `C=CC(=O)O[C@H]1C[C@@H]2CC[C@@]1(C)C2(C)C`, for which the Potency entry in test [1], in test [2], in test [3], in test [4], in test [5] and in [16] was “inactive” throughout. Also, the Potency entry in test [18], in test [7], in [8], in test [17], in [9] and in test [10] was “inactive” throughout. Besides, the Potency entry in [13] and in test [19] was “inactive” in each case. In addition, the call in test [12] was inactive.
As to `Cc1cccc(C)c1C`, the Potency result in test [1], in test [2], in test [3], in test [4], in test [5] and in [16] was “inactive” in each case. Moreover, the Potency result in test [7], in test [8], in test [17], in test [9], in test [10] and in [11] was “inactive” in each case. For the same molecule, in [19], the Potency entry is “inactive”.
`CCOC(=O)[C@H](O)[C@@H](O)C(=O)OCC`: the Potency result in test [1], in [2], in test [3], in test [4], in [16] and in test [6] was “inactive” each time. Further, the Potency result in test [18], in [7], in [8], in test [17], in test [9] and in test [10] was “inactive” each time. The Potency entry in test [11], in test [13], in [19], in test [14] and in [15] was “inactive” in each case.
In the case of `CCN(CC)c1ccc(C=O)c(O)c1`, the Potency result in [1], in [2], in [3], in test [4], in test [5] and in [16] was “inactive” in each case. Further, the Potency result in test [18], in test [7], in [8], in test [17], in [9] and in test [10] was “inactive” throughout. Further, the Potency entry in test [11] was “inactive”. Moreover, the Potency in test [15] is 43.3 µM (active).
